Compound activity as filed in PubChem BioAssay.
VLA-4 inh: inhibition in a human VLA-4 binding assay; P13612; VLA-4 expressing cells, ligand binding flow cytometry; inhibition, % (about 7 µM as worked out from the volumes in the protocol); hit rate 0.2% among 330,000; AID 2557; in the data active = inhibition above about 50%
p-CIP stab down: compounds decreasing mouse p/CIP protein stability | AID 1984 | Q05BA5 | decrease of EGFP signal, % at 10 µM | F442A p/CIP-EGFP cells, EGFP fluorescence, 16 h | hit rate 0.01% among 290,000;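 active = EGFP signal decrease of at least 30% at 10 µM or well 3 SD below plate mean, unless failing retest; inactive = the rest, including hits failing retest or dose response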
GASC-1 inh: inhibitors of human GASC-1 (JMJD2C) demethylase; Q9H3R0; GST-JMJD2C(1-420) H3K9me3 demethylation, DELFIA europium; inhibition, % at 2.35 µM; hit rate 0.069% among 330,000; AID 2099;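 active = more than half of a compound's replicate wells show inhibition beyond 50%, single wells judged on their own value; inconclusive = some, but no more than half, of replicates pass 50% inhibition; inactive = no replicate passes 50% inhibition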;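 note: signal counts dimethyl H3K9 product captured on neutravidin plate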
GPR7 antag: blocks human GPR7 receptor signaling; P48145; GPR7-expressing cells, fluorescence antagonist assay; inhibition, % at 4.4 µM; hit rate 1.1% among 290,000; in the data active = inhibition above about 16%, passing the limit was not always enough;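 note: cells stimulated with the agonist NPW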
VLA-4 mod pick: human VLA-4 allosteric modulation in cherry picked compounds | shares compounds with VLA-4 inh | U937 cells, HUTS-21 LIBS mAb binding, flow cytometry; LDV ligand present at threefold Kd | inhibition, % at 6.7 µM | hit rate 2% among 1,300; in the data active = inhibition above about 40%
Numbers stand for hits; - = inactive; ? = inconclusive; . = not tested or not shown. Rows were chosen to be rich in hits. Some 1.2% of all compounds tested hit in one or more screens of this group.

SMILES	VLA-4 inh	p-CIP stab down	GASC-1 inh	GPR7 antag	VLA-4 mod pick
CCC(=O)C(C#N)(c1ccc(OC)c(OC)c1)C(C)C (stereo not drawn)	-	.	-	.	.
CCOc1ccc(S(=O)(=O)N2CCCC(C(=O)NCC3CCCO3)C2)cc1 (stereo not drawn)	-	-	-	-	.
O=C(NCCc1nc2ccccc2[nH]1)/C(=C/c1ccco1)NC(=O)c1ccc(Br)o1	-	-	-	-	-
Cc1ccc2nc(NC(=O)C3CCCN3C(=O)OC(C)(C)C)sc2c1 (stereo not drawn)	-	-	-	-	.
CCOC(=O)c1sc(NC(=O)c2ccc(Cl)s2)cc1C	-	-	-	-	.
Cn1cccc1/C=C(\C#N)c1ccccc1	-	-	-	-	.
O=S(=O)(NC1CCCCCCC1)c1ccc(F)cc1	-	.	-	.	.
Cc1ccccc1NS(=O)(=O)c1cc(S(C)(=O)=O)ccc1Cl	-	-	-	-	.
O=C(c1ccccc1)C1CCN(C(=O)c2ccc(Cl)cc2)CC1	-	-	-	-	.
Cc1ccc(/C=N/NC(=O)CNC(=O)c2cccc([N+](=O)[O-])c2C)o1	58	-	-	-	-
Cc1cccc(C)c1NC(=O)C(NC(=O)CN1C(=O)c2ccccc2C1=O)c1ccccc1 (stereo not drawn)	-	-	-	-	.
COc1ccc(C(=O)NCC(=O)N2CCN(C(=O)c3ccco3)CC2)cc1	-	-	-	-	.
CCOC(=O)c1cnc(Cc2ccccc2)[nH]c1=O	-	-	-	-	.
Cc1ccc(NC(=O)COc2ncnc3c(Cl)cc(Cl)cc23)cc1[N+](=O)[O-]	-	-	.	-	-
COc1ccc(/C(O)=C2/C(=O)C(=O)N(CCN3CCNCC3)C2c2cccc([N+](=O)[O-])c2)cc1 (stereo not drawn)	-	-	-	-	.
CCOc1ccc(CN2CCN(CC(O)Cn3c4ccccc4c4ccccc43)CC2)cc1 (stereo not drawn)	51	-	-	-	-
COc1ccc(-c2sc3ccccc3c2-c2ccc(OCCN(C)C)cc2)cc1	67	.	-	.	44
CCN(CC(=O)NCc1ccc(Cl)cc1)S(=O)(=O)c1ccc(F)cc1	-	-	-	-	-
COc1ccc(S(=O)(=O)CCC(=O)Nc2c(C)n(C)n(-c3ccccc3)c2=O)cc1	-	-	-	-	-
CC(=O)c1c(C)[nH]c(C(=O)COC(=O)c2c(-c3ccccc3)noc2C)c1C	-	.	-	.	.
O=C(CCc1nnc(COc2ccccc2)o1)NCc1ccccc1C(F)(F)F	-	-	-	-	.
COc1ccc(CN2C(=O)CNC2=S)cc1	-	-	-	-	.
Cn1cccc1/C=N/n1c(-c2ccco2)n[nH]c1=S	-	-	-	-	.
COc1cccc(-c2sc3ccc(OC)cc3c2-c2ccc(OCCN(C)C)cc2)c1	51	.	-	.	-
CC1(c2ccncc2)Nc2ccccc2-c2nc3ccccc3n21 (stereo not drawn)	51	-	-	-	-
SMILES	VLA-4 inh	p-CIP stab down	GASC-1 inh	GPR7 antag	VLA-4 mod pick
COc1ccc2nc(N3CCCC(C(=O)NCCc4ccc(OC)c(OC)c4)C3)sc2c1 (stereo not drawn)	-	-	-	-	.
COc1cc(C(=O)OCC(=O)NC2CCCCC2)cc(OC)c1OC	-	.	-	.	-
CCOc1ccc(CNC(=O)c2ccc3nc(N4CCOCC4)sc3c2)cc1	-	-	-	-	-
CCCc1cc(=O)[nH]c(SCC(=O)Nc2nc3ccc(OCC)cc3s2)n1	51	-	-	-	-
COc1cc(C(=S)N2CCOCC2)ccc1OC(=O)c1cccc(C)c1	-	-	-	-	.
CCc1cc(C(=O)O)c(NC(=O)C(c2ccccc2)c2ccccc2)s1	90	-	-	-	-
CCCCN(CC)CCCNC(=O)C1CCN(c2ncnc3c2sc2cccc(F)c23)CC1	-	-	-	-	.
CCOC(=O)c1cc(C)sc1NC(=O)C(c1ccccc1)c1ccccc1	-	-	-	-	.
CCC(=O)N(CCC1(c2ccccc2OC)CCOC(C(C)C)C1)Cc1ccco1 (stereo not drawn)	-	-	.	-	.
CCOC(=O)c1[nH]c(C)c(C(=O)OCC(=O)N2CCCCC2C)c1C (stereo not drawn)	61	-	-	-	-
COCOc1cc(O)c(C(=O)/C=C/c2ccccc2)c(OCOC)c1	-	.	-	.	.
CC(C)(C)N(NC(=O)Nc1ccccc1)C(=O)c1ccccc1Cl	93.7	-	-	-	-
Cc1cc(C)cc(N2C(=O)CC(c3ccccc3)CC2=O)c1	-	.	.	.	.
COc1ccc(C(=O)/C=C/c2ccccc2)c(OC)c1	-	-	-	-	.
COc1ccccc1-n1cnnc1SCC(=O)Nc1ccccc1	-	-	-	-	.
Cc1sc2nc(CSCC(=O)NC3(C#N)CCCCC3)[nH]c(=O)c2c1C	-	.	-	.	.
CC(=O)Nc1ccc(S(=O)(=O)NCC(=O)NC(C)c2ccc(S(N)(=O)=O)cc2)cc1 (stereo not drawn)	-	-	-	-	-
O=C(NCCc1nc2ccccc2[nH]1)/C(=C/c1ccco1)NC(=O)c1ccco1	-	-	-	-	.
COc1cccc(N(C(=O)CS(=O)CC(=O)Nc2ccc(F)cc2)C(C(=O)NC2CCCCC2)c2cccs2)c1 (stereo not drawn)	-	-	-	-	-
CCn1c(=S)sc2c(=O)n(CC(=O)Nc3ccc(Cl)cc3)c(C)nc21	-	-	-	-	.
Clc1cc(CSc2ccccc2)nc(-c2ccccc2)n1	94	-	-	-	-
CN(CC(=O)NCc1ccccc1F)S(=O)(=O)c1ccc(Cl)cc1	-	-	-	-	-
CCNC(=S)Nc1cc(OCC)c(N2CCOCC2)cc1OCC	-	-	-	-	-
OCC[C@H]1C[C@@H](O)[C@H](O)[C@]2(OCc3ccccc32)O1	-	.	-	.	.
CCC[C@@H]1CCCO[C@@](C(=O)NCc2cc(C)n(C)n2)(C(F)(F)F)C1	-	.	-	.	.
SMILES	VLA-4 inh	p-CIP stab down	GASC-1 inh	GPR7 antag	VLA-4 mod pick
COc1cc(NC(=O)C(c2ccccc2)c2ccccc2)c(C(=O)O)cc1OC	-	-	-	-	-
O=C(c1cc(Br)ccc1Cl)N1CCN(c2ccc(N3CCOCC3)nn2)CC1	50.8	.	-	.	-
CCCCC(=O)OCC(=O)c1[nH]c(C)c(C(=O)OCC)c1C	-	-	-	-	-
N#Cc1cnn2ccc(-c3ccc4c(c3)CCC4)nc12	-	-	-	-	.
C=C1C[C@H](O[C@@H]2O[C@H](CO)[C@@H](O)[C@H](O)[C@H]2O)[C@@H]2[C@H](OC(=O)[C@H]2C)[C@H]2[C@H](C)[C@H](O)C[C@@H]12	-	.	-	.	.
COC(=O)[C@]1(Cc2ccccc2)N[C@H](CN(C)S(=O)(=O)c2ccc(C(F)(F)F)cc2)[C@@H]2C(=O)N(Cc3ccccc3)C(=O)[C@@H]21	-	.	-	.	-
CCCSC1=NN2CCCC(=O)N=C2S1	50	-	-	-	-
O=C(c1cc(-c2cccnc2)nc2ccc(Br)cc12)N1CCN(c2ncccn2)CC1	-	-	-	-	-
CC1CCCN(CCCNC(=O)c2ccc3c(c2)N(Cc2ccccc2F)C(=O)c2ccccc2S3(=O)=O)C1 (stereo not drawn)	-	-	-	-	.
O=C(Nc1ccc2oc(-c3ccccc3)nc2c1)c1ccc2c(c1)OCCO2	60.1	-	-	-	-
CN1CCC(N(C)S(=O)(=O)c2ccc(NC(=O)COc3ccc(F)cc3)cc2)CC1	50	.	-	.	-
